According to PubChem BioAssay:

Each compound was assayed against GTPase HRas (Homo sapiens) (UniProt P01112) (assay: inhibitors of GTP binding to wildtype Ras, dose response, biochemical, multiplex bead flow cytometry (AID 1335)). Details: bead-based flow cytometry, Bodipy-GTP binding to GST-Ras; at 100 µM (top of the series) unless noted.
GTPase HRas (Homo sapiens), sequence (P01112 whole entry, looked up): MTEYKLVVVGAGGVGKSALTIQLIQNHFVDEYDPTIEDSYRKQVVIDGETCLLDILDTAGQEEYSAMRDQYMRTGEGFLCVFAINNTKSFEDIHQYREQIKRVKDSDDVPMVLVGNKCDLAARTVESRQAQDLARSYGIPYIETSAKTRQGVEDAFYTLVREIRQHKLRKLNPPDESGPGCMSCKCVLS
For `O=C(c1cccnc1SCCc1ccccc1)N1CCOCC1`, the GTP binding, percent of control was 101%.
`COc1cc(/C=N/NC(=O)CCN2CCN(c3ccccc3)CC2)cc(OC)c1OC` showed a GTP binding, percent of control of 77.3%.
`O=C(O)c1ccc(CNCc2ccccc2Cl)s1` gave a GTP binding, percent of control of 86.6%.
`CCN(CC)c1ccc(/C=N/OCC(=O)Nc2cccc(C)c2)cc1` gave a GTP binding, percent of control of 74.6%.
`CCc1ccccc1NCc1sc(C(=O)O)cc1C` was tested, and the GTP binding, percent of control was 87.1%.
In the case of `COc1ccc(-c2nn3c(-c4ccco4)nnc3s2)cc1OC`, the GTP binding, percent of control is reported as 132%.
In the case of `CS(=O)(=O)Nc1ccc(Br)cc1C(=O)c1ccccc1`, the GTP binding, percent of control is reported as 59%.
In the case of `Cn1c(N/N=C/c2cccs2)nc2c1c(=O)n(Cc1ccccc1)c(=O)n2C`, the GTP binding, percent of control is reported as 51.7%.
Work on `Cc1ccc(C(C)C)c(OCCSc2nc3ccccc3n2CC(=O)O)c1` yielded a GTP binding, percent of control of 86.4%.
`OCC(CO)(CO)NCc1ccc(-c2ccccc2)cc1` showed a GTP binding, percent of control of 65.6%.
For `CCC(Oc1ccc2ccccc2c1)C(=O)O` (centres undefined), the GTP binding, percent of control was 156%.
`CCOc1ccccc1C1C(C(=O)OC)=C(N)OC2=C1C(=O)CCC2` (centres undefined) showed a GTP binding, percent of control of 149%.
`O=C(O)c1ccc(COc2ccc(F)cc2)o1` gave a GTP binding, percent of control of 87.5%.
With `COc1cc2[nH]c(=S)nc(NCCc3ccc(C)cc3)c2cc1OC` the GTP binding, percent of control was 59.9%.
`CC(C)(C)c1ccc(OCCn2cc(C(=O)O)c3ccccc32)cc1` gave a GTP binding, percent of control of 82.9%.
In the case of `COc1ccc(C2=Nn3c(nnc3-c3ccccc3)SC2)cc1OC`, the GTP binding, percent of control is reported as 86%.
For `COc1cc(/C=N/Nc2nn3cnnc3c3ccccc23)ccc1O`, the GTP binding, percent of control was 122%.
For `Cc1ccc(Nc2cc(C(=O)O)c3ccccc3n2)c(C)c1`, the GTP binding, percent of control was 83.7%.
Compound `COc1cc2c(C)nc3c(c(C)nn3-c3ccccc3)c2cc1OC` has a GTP binding, percent of control of 71.7%.
Compound `O=C(O)c1ccc(CNCc2ccc(F)cc2)cc1` has a GTP binding, percent of control of 87.8%.
Compound `COc1ccc(CC(C)N2CCN(Cc3ccccc3)CC2)c(OC)c1` (centres undefined) has a GTP binding, percent of control of 85.3%.
For `O=C(Cn1nc(-c2ccccc2)c2ccccc2c1=O)Nc1ccccn1`, the GTP binding, percent of control was 58.1%.
Work on `CCCN(CC1CC1)C(=S)Nc1ccc(Oc2ccccc2)cc1` yielded a GTP binding, percent of control of 81.4%.
`Cc1cccc(CNc2nc(C)ccc2C(=O)O)c1` showed a GTP binding, percent of control of 218%.
For `CC(SC(=S)N(C)Cc1cccs1)C(=O)O` (centres undefined), the GTP binding, percent of control was 79.5%.
Compound `O=c1c2ccccc2nc2c3ccccc3c(NCc3cccnc3)nn12` has a GTP binding, percent of control of 71.5%.
`COc1ccc(C(=O)N/C(=C\c2cccc([N+](=O)[O-])c2)C(=O)Nc2cccc(C(=O)O)c2)cc1` showed a GTP binding, percent of control of 78.2%.
`O=C(O)c1ccc(CSCc2ccccc2Cl)o1` was tested, and the GTP binding, percent of control was 79.8%.
Work on `O=C(C#Cc1cccc(O)c1)c1ccc([N+](=O)[O-])cc1` yielded a GTP binding, percent of control of 196%.
`CCOc1ccc(-n2nc3c(=O)[nH]nc(C)c3c2C)cc1` showed a GTP binding, percent of control of 60.9%.
In the case of `O=C(CNC(=O)Cc1ccccc1)N=Nc1c(O)n(Cc2ccc3c(c2)OCO3)c2ccccc12`, the GTP binding, percent of control is reported as 48.5%.
`CCOC(=O)c1c(-c2ccccc2)csc1NC(=O)/C(C#N)=C/c1ccc(O)c(OC)c1` gave a GTP binding, percent of control of 85%.
Compound `C/C(=N\Nc1cc(C)nc(-c2ccccc2)n1)c1cccc([N+](=O)[O-])c1` has a GTP binding, percent of control of 77.8%.
`C=CCn1c(SCC(=O)Nc2ccc3c(c2)OCO3)nnc1-c1cc(Br)ccc1O` was tested, and the GTP binding, percent of control was 84.9%.
In the case of `CC(C)OCCCn1c(=NC(=O)c2ccncc2)c(C#N)cc2c(=O)n3ccccc3nc21`, the GTP binding, percent of control is reported as 160%.
`COc1cccc(NC(=O)CSc2nc3c([nH]c4ccccc43)c(=O)n2C)c1` was tested, and the GTP binding, percent of control was 92.1%.
For `COc1ccc(OCCSc2nc3nc(C)cc(C)n3n2)cc1`, the GTP binding, percent of control was 87.4%.
`CCc1nnc(NC(=O)CSc2nnc(CNc3ccc(F)cc3)n2C2CCCCC2)s1` gave a GTP binding, percent of control of 72.6%.
In the case of `CCOC(=O)c1ccc2ncc(-c3ccccc3)nc2c1`, the GTP binding, percent of control is reported as 79.4%.
